Experimental data taken from PubChem BioAssay.
Active and inactive are the calls of the source.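 The calls were made as follows, unless noted: active = normalized viability below 100% at a tested concentration; inactive = the rest.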

Assays:
[1] = ovarian cancer cell viability with rucaparib, profiling panel, oncology-focused library, rucaparib conditional (AID 1508598); conditions: patient-derived ovarian cancer cells, CellTiter-Glo viability, 144 h, active compounds read low
[2] = biological target: NAD(+) hydrolase SARM1 (Homo sapiens) (UniProt Q6SZW1); assay: SARM1 TIR NADase inhibitors, cell lysate, NAD-Glo luminescence (AID 1508614;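 active = compound whose remaining NAD level is above about 45 nM, limit read from the data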;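 also: higher remaining NAD means stronger inhibition of SARM1 NADase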); conditions: SAM-TIR HEK293T lysate NADase, at 1 µM, active compounds read high
Sequence of NAD(+) hydrolase SARM1 (Homo sapiens) (Q6SZW1 whole entry, looked up): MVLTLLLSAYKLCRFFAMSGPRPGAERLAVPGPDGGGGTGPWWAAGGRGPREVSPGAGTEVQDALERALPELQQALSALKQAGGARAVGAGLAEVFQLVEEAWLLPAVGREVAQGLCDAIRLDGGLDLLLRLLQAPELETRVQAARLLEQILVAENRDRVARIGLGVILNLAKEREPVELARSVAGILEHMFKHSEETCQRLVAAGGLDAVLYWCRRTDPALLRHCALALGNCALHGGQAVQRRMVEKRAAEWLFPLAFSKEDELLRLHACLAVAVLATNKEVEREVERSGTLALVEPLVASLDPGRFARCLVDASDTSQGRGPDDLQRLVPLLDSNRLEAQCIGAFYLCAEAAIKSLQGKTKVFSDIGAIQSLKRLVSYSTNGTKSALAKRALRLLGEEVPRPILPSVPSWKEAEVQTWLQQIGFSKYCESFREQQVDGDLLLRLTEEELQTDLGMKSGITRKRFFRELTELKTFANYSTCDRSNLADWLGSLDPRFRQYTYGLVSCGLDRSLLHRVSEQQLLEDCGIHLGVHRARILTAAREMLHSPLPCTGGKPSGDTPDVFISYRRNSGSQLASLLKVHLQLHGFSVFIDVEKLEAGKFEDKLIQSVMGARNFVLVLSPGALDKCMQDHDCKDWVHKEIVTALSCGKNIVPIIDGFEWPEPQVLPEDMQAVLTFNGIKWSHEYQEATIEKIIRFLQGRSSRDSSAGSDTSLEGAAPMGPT

[3] = at 0.000305 µM, OCI-C5x cells, with rucaparib 10 µM, 100% = cells with rucaparib alone
[4] = at 0.000305 µM, OCI-C5x cells, without rucaparib
[5] = at 0.000305 µM, OCI-P5x cells, with rucaparib 20 µM, 100% = cells with rucaparib alone
[6] = at 0.000305 µM, OCI-P5x cells, without rucaparib
[7] = at 0.00122 µM, OCI-C5x cells, with rucaparib 10 µM, 100% = cells with rucaparib alone
[8] = at 0.00122 µM, OCI-C5x cells, without rucaparib
[9] = at 0.00122 µM, OCI-P5x cells, with rucaparib 20 µM, 100% = cells with rucaparib alone
[10] = at 0.00122 µM, OCI-P5x cells, without rucaparib
[11] = at 0.00488 µM, OCI-C5x cells, with rucaparib 10 µM, 100% = cells with rucaparib alone
[12] = at 0.00488 µM, OCI-C5x cells, without rucaparib
[13] = at 0.00488 µM, OCI-P5x cells, with rucaparib 20 µM, 100% = cells with rucaparib alone
[14] = at 0.00488 µM, OCI-P5x cells, without rucaparib
[15] = at 0.0195 µM, OCI-C5x cells, with rucaparib 10 µM, 100% = cells with rucaparib alone
[16] = at 0.0195 µM, OCI-C5x cells, without rucaparib
[17] = at 0.0195 µM, OCI-P5x cells, with rucaparib 20 µM, 100% = cells with rucaparib alone
[18] = at 0.0195 µM, OCI-P5x cells, without rucaparib
[19] = at 0.0781 µM, OCI-C5x cells, with rucaparib 10 µM, 100% = cells with rucaparib alone
[20] = at 0.0781 µM, OCI-C5x cells, without rucaparib
[21] = at 0.0781 µM, OCI-P5x cells, with rucaparib 20 µM, 100% = cells with rucaparib alone
[22] = at 0.0781 µM, OCI-P5x cells, without rucaparib
[23] = at 0.313 µM, OCI-C5x cells, with rucaparib 10 µM, 100% = cells with rucaparib alone
[24] = at 0.313 µM, OCI-C5x cells, without rucaparib
[25] = at 0.313 µM, OCI-P5x cells, with rucaparib 20 µM, 100% = cells with rucaparib alone
[26] = at 0.313 µM, OCI-P5x cells, without rucaparib
[27] = at 1.25 µM, OCI-C5x cells, with rucaparib 10 µM, 100% = cells with rucaparib alone
[28] = at 1.25 µM, OCI-C5x cells, without rucaparib
[29] = at 1.25 µM, OCI-P5x cells, with rucaparib 20 µM, 100% = cells with rucaparib alone
[30] = at 1.25 µM, OCI-P5x cells, without rucaparib
[31] = at 5 µM, OCI-C5x cells, with rucaparib 10 µM, 100% = cells with rucaparib alone
[32] = at 5 µM, OCI-C5x cells, without rucaparib
[33] = at 5 µM, OCI-P5x cells, with rucaparib 20 µM, 100% = cells with rucaparib alone
[34] = at 5 µM, OCI-P5x cells, without rucaparib

COc1cc([C@H]2c3cc4c(cc3[C@@H](O[C@@H]3O[C@@H]5CO[C@@H](c6cccs6)O[C@H]5[C@H](O)[C@H]3O)[C@H]3COC(=O)[C@H]23)OCO4)cc(OC)c1O
active: viability [1, 11] 97.4% | viability [1, 15] 73.9% | viability [1, 16] 81.6% | viability [1, 19] 63.2% | viability [1, 20] 73.7% | viability [1, 21] 87.9% | viability [1, 22] 60.7% | viability [1, 23] 78.4% | viability [1, 24] 56.8% | viability [1, 25] 71% | viability [1, 26] 35.6% | viability [1, 27] 33.4% | viability [1, 28] 21.2% | viability [1, 29] 54.6% | viability [1, 30] 23.6% | viability [1, 31] 8.34% | viability [1, 32] 7.07% | viability [1, 33] 12.4% | viability [1, 34] 7.92%
inactive: viability [1, 3] 104% | viability [1, 4] 117% | viability [1, 5] 100% | viability [1, 6] 116% | viability [1, 7] 115% | viability [1, 8] 111% | viability [1, 9] 102% | viability [1, 10] 109% | viability [1, 12] 104% | viability [1, 13] 100% | viability [1, 14] 109% | viability [1, 17] 102% | viability [1, 18] 102%

CCCCCOC(=O)Nc1nc(=O)n([C@@H]2O[C@H](C)[C@@H](O)C2O)cc1F (some centres undefined)
inactive: viability [1, 3] 114% | viability [1, 4] 111% | viability [1, 5] 115% | viability [1, 6] 116% | viability [1, 7] 119% | viability [1, 8] 120% | viability [1, 9] 123% | viability [1, 10] 115% | viability [1, 11] 111% | viability [1, 12] 126% | viability [1, 13] 115% | viability [1, 14] 123% | viability [1, 15] 126% | viability [1, 16] 113% | viability [1, 17] 115% | viability [1, 18] 123% | viability [1, 19] 101% | viability [1, 20] 111% | viability [1, 21] 121% | viability [1, 22] 118% | viability [1, 23] 106% | viability [1, 24] 109% | viability [1, 25] 115% | viability [1, 26] 123% | viability [1, 27] 105% | viability [1, 28] 117% | viability [1, 29] 113% | viability [1, 30] 116% | viability [1, 31] 107% | viability [1, 32] 114% | viability [1, 33] 121% | viability [1, 34] 122%

COc1cccc2c1C(=O)c1c(O)c3c(c(O)c1C2=O)C[C@@](O)(C(=O)CO)C[C@H]3O[C@H]1C[C@H](N)[C@H](O)[C@H](C)O1
inactive: viability [1, 3] 127% | viability [1, 4] 120% | viability [1, 5] 109% | viability [1, 6] 109% | viability [1, 7] 111% | viability [1, 8] 111% | viability [1, 9] 110% | viability [1, 10] 106% | viability [1, 11] 118% | viability [1, 12] 117% | viability [1, 13] 104% | viability [1, 14] 108% | viability [1, 15] 130% | viability [1, 16] 110% | viability [1, 17] 103% | viability [1, 18] 106% | viability [1, 19] 115% | viability [1, 20] 103% | viability [1, 23] 164% | viability [1, 24] 125%
active: viability [1, 21] 97.4% | viability [1, 22] 82% | viability [1, 25] 58.8% | viability [1, 26] 32.7% | viability [1, 27] 50% | viability [1, 28] 16.5% | viability [1, 29] 10.3% | viability [1, 30] 13.8% | viability [1, 31] 4.6% | viability [1, 32] 1.33% | viability [1, 33] 5.65% | viability [1, 34] 8.22%

COc1cc(=C2C=c3ccccc3=N2)[nH]/c1=C\c1[nH]c(C)cc1C
inactive: viability [1, 3] 118% | viability [1, 4] 122% | viability [1, 7] 127% | viability [1, 8] 124% | viability [1, 11] 132% | viability [1, 12] 114% | viability [1, 13] 105% | viability [1, 15] 115% | viability [1, 16] 115% | viability [1, 19] 110% | viability [1, 23] 131%
active: viability [1, 5] 81.8% | viability [1, 6] 30.2% | viability [1, 9] 69.4% | viability [1, 10] 19.5% | viability [1, 14] 97.2% | viability [1, 17] 98.9% | viability [1, 18] 97.5% | viability [1, 20] 79.1% | viability [1, 21] 29.2% | viability [1, 22] 77.3% | viability [1, 24] 93.7% | viability [1, 25] 13.2% | viability [1, 26] 18.4% | viability [1, 27] 89.4% | viability [1, 28] 91.7% | viability [1, 29] 10.1% | viability [1, 30] 22% | viability [1, 31] 37.7% | viability [1, 32] 21.3% | viability [1, 33] 1.33% | viability [1, 34] 3.6%

O=C(O[C@H]1CN2CCC1CC2)N1CCc2ccccc2[C@@H]1c1ccccc1
inactive: remaining NAD [2] 10 nM
